Compounds with a hit are over-represented: about 21% of the library has one in this group of screens.
CYP2C9 activ = CYP2C9 (human) activation. recombinant CYP2C9, luciferin-H conversion, luminescence; hits give high values; factor 1 = untreated enzyme, 0 = blocked. activation factor at 5 µM. 96,000 compounds, 1.4% hits. AID 1024;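 active = activation factor of 2 or more for CYP2C9 at a 5 µM dose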;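 note: 0 = sulfaphenazole-blocked wells and 1 = vehicle-only wells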
CYP2C19 act = activators of human cytochrome P450 2C19. 96,000 tested, under 10 active. activation factor at 5 µM. recombinant CYP2C19, luciferin-H EGE luminescence; hits give high values; 0 = fully inhibited enzyme, 1 = untreated enzyme. P33261;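 active = activation factor of at least 2 at 5 µM in the primary screen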;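 note: 0 = wells with 2.5 mM tranylcypromine and 1 = vehicle-only wells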
Target sequence (P33261 whole entry, looked up): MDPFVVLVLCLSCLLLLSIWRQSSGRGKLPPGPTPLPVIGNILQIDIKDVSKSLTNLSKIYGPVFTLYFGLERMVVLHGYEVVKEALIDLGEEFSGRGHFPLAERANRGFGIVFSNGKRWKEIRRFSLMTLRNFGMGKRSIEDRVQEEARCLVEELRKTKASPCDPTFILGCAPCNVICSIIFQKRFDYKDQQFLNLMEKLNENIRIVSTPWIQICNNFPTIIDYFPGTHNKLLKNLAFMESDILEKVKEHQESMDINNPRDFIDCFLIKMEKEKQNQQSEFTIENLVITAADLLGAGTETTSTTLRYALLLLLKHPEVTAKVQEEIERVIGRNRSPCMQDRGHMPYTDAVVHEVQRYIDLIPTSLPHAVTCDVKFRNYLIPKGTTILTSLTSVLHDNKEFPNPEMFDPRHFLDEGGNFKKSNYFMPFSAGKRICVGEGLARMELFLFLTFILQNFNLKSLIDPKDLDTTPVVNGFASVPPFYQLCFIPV
MRP reversal = reverses drug resistance mediated by MRP; differential viability (reversal), % at 10 µM; AID 602; H69AR cells + 2 uM doxorubicin, CellTiter-Glo, 72 h; 85,000 compounds, 0.04% hits;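 active = viability drop by adding the cancer drug above about 55%, with treated viability meeting a 40% cutoff, limit read from the data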;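 note: viability without doxorubicin minus viability with 2 µM doxorubicin for each compound; larger differential means the compound sensitizes cells more to doxorubicin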
CYP2C9 inh = human CYP2C9 inhibition; CYP2C9 Supersomes, luciferin-H conversion, luminescence; inhibition, % at 5 µM; 96,000 compounds, 20% hits;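 active = blocking of liver enzyme CYP2C9 beyond about 50% at 5 µM, limit read from the data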
MRP-1 activ = activators of MRP-1; 140,000 compounds, 0.61% hits; H69AR cells + doxorubicin, viability rescue, CellTiter-Glo; viability increase, % at 10 µM;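 active = viability gain under doxorubicin at or above a set limit, the compound median plus 3 SD, cut at about 4.7% in these data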;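 note: MRP-1 overexpressing cells given doxorubicin 25 µM after compound pretreatment; 18-22 h compound pretreatment then 72 h with doxorubicin before readout; 0% = doxorubicin-only wells and 100% = vehicle-treated cells without doxorubicin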
CYP2C19 inh = human CYP2C19 inhibition; P33261; CYP2C19 Supersomes, luciferin-H EGE luminescence, 30 min; inhibition, % at 5 µM; 96,000 compounds, 21% hits;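 active = CYP2C19 inhibition above a set limit at 5 µM in the primary screen, cut at about 50% in these data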;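 note: plate controls were negative control wells for no effect and 2.5 mM tranylcypromine positive control for full effect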
The depositor's hits bear a star.

Screening Cc1ccc(OC(=O)CCc2c(C)nc3ncnn3c2C)cc1 returned CYP2C9 activ 0.9, CYP2C19 act 0.4, MRP reversal 10, CYP2C9 inh 10, MRP-1 activ -2 and CYP2C19 inh 56*.
CS(=O)(=O)N(Cc1ccco1)CC(O)Cn1c2ccccc2c2ccccc21 (stereo unspecified) was read as CYP2C9 activ 0.4, CYP2C19 act 0.4, CYP2C9 inh 59*, MRP-1 activ -1 and CYP2C19 inh 63*.
`CCn1c(SCC(=O)n2c(C)c(C)c3ccccc32)nnc1-c1ccco1` gave CYP2C9 activ 1.8, CYP2C19 act 0.1, MRP reversal -13, CYP2C9 inh -81, MRP-1 activ -3 and CYP2C19 inh 87*.
`CN1C(=O)COc2ccc(C(=O)c3oc4ccccc4c3-c3cnc4c(c3)COc3ccccc3-4)cc21` gave MRP reversal 1 and MRP-1 activ 1.
`NNC(=O)CN1C(c2ccc(Cl)cc2)=Nc2ccc(Br)cc2C1c1ccccc1` (stereo unspecified) gave CYP2C9 activ 0.4, CYP2C19 act 0.5, CYP2C9 inh 58*, MRP-1 activ 2 and CYP2C19 inh 47.
`O=C(NC1=NCCS1)C1COc2ccccc2O1` (stereo unspecified) gave CYP2C9 activ 0.8, CYP2C19 act 0.9, MRP reversal -16, CYP2C9 inh 23, MRP-1 activ -1 and CYP2C19 inh 8.
`CCOC(=O)C1CCCN(S(=O)(=O)c2cccc3cccnc23)C1` (stereo unspecified) gave CYP2C9 activ 4.5*, CYP2C19 act 0.2, MRP reversal 10, CYP2C9 inh -346, MRP-1 activ 0 and CYP2C19 inh 81*.
Screening CCOCC(=O)Nc1cc(-c2cn3cccnc3n2)ccc1C returned CYP2C9 activ 1, CYP2C19 act 1, MRP reversal -7, CYP2C9 inh 4, MRP-1 activ -1 and CYP2C19 inh -4.
O=C(Nc1cccc2c1CCCC2)c1ccc(Br)o1 was read as CYP2C9 activ 1.1, CYP2C19 act 0.8, MRP reversal 12, CYP2C9 inh -6, MRP-1 activ 0 and CYP2C19 inh 16.
`COc1ccc(C(=O)N2CC3(CC(c4cccc([N+](=O)[O-])c4)=NO3)C[C@H]2C(=O)NCC(N)=O)cc1` (stereo partly specified) gave CYP2C9 activ 0.9, CYP2C19 act 0.9, CYP2C9 inh 14, MRP-1 activ -2 and CYP2C19 inh 11.
For CCn1c(CNc2ccc(Cl)cc2)nnc1SCc1ccccc1 the results were CYP2C9 activ 0.2, CYP2C19 act 0.3, CYP2C9 inh 77*, MRP-1 activ -5 and CYP2C19 inh 66*.
`Cc1ccccc1NC(=O)CSc1nc(N2CCCCC2)nc(N2CCCCC2)n1` gave CYP2C9 activ 0.9, CYP2C19 act 0.9, CYP2C9 inh 14, MRP-1 activ -3 and CYP2C19 inh 13.
`O=C(c1ccco1)N1CCCC(c2nc(-c3ccc(S(=O)(=O)NCc4ccccc4)cc3)no2)C1` (stereo unspecified) gave MRP-1 activ -4.
Screening O=C(COC(=O)C1CCN(S(=O)(=O)c2cccs2)CC1)c1cc2ccccc2o1 returned CYP2C9 activ 0.8, CYP2C19 act 0.9, MRP reversal 5, CYP2C9 inh 19, MRP-1 activ 0 and CYP2C19 inh 9.
For Cc1ccc2nc(-c3sc4nc(C)cc(C)c4c3N)[nH]c2c1 the results were MRP reversal -9 and MRP-1 activ -4.
`COc1ccccc1OCC(=O)N/N=C1/SCC(=O)N1Cc1ccccc1` gave CYP2C9 activ 1.1, CYP2C19 act 0.9, CYP2C9 inh -9, MRP-1 activ 0 and CYP2C19 inh 14.
For O=S(=O)(Nc1cccc2c1ccc1cccn12)c1cccs1 the results were CYP2C9 activ 0.4, CYP2C19 act 0.7, MRP reversal 4, CYP2C9 inh 59*, MRP-1 activ -1 and CYP2C19 inh 30.
`O=C(N1CCN(c2ccccc2)CC1)C1(c2cccs2)CCOCC1` gave MRP-1 activ -2.
For CCCNc1nc(C)c(C(C)=O)cc1C#N the results were CYP2C9 activ 1, CYP2C19 act 0.8, MRP reversal 0, CYP2C9 inh -3, MRP-1 activ 1 and CYP2C19 inh 20.
`O=C(O)c1ccc2c(c1)C(=O)N(C(Cc1ccccc1)C(=O)O)C2=O` (stereo unspecified) gave CYP2C9 activ 1.2, CYP2C19 act 1.1, MRP reversal 12, CYP2C9 inh -16, MRP-1 activ 0 and CYP2C19 inh -14.
`CCOC(=O)C1CCN(C(=O)CSCc2nc(-c3ccc(OCC)cc3)oc2C)CC1` gave CYP2C9 activ 0.2, CYP2C19 act 0.5, MRP reversal -13, CYP2C9 inh 81*, MRP-1 activ 0 and CYP2C19 inh 54*.
Screening Cc1ccc(NC(=O)CC2C(=O)NC3CCCCC3N2C(=O)c2ccc(F)cc2)cc1C (stereo unspecified) returned CYP2C9 activ 0.4, CYP2C19 act 0.9, MRP reversal 9, CYP2C9 inh 64*, MRP-1 activ -3 and CYP2C19 inh 8.
For O=C1NCCN1CCNS(=O)(=O)c1ccc2ccccc2c1 the results were CYP2C9 activ 0.8, CYP2C19 act 0.8, MRP reversal 6, CYP2C9 inh 23, MRP-1 activ 0 and CYP2C19 inh 16.
`CCn1cc(/C=N\NC(=O)c2ccc(Cl)cc2)cn1` gave MRP-1 activ 0.
For CS(=O)(=O)Nc1ccc(Cc2ccc(NS(C)(=O)=O)cc2)cc1 the results were CYP2C9 activ 0.5, CYP2C19 act 0.7, MRP reversal -7, CYP2C9 inh 52*, MRP-1 activ -1 and CYP2C19 inh 26.
`COc1cccc2c(=O)n(CC(=O)N3CCCc4ccccc43)ccc12` gave CYP2C9 activ 0.5, CYP2C19 act 0.1, MRP reversal -1, CYP2C9 inh 46, MRP-1 activ -3 and CYP2C19 inh 87*.
O=C1c2ccccc2C(=O)N1CCCCN(C(=O)c1cc2ccccc2oc1=O)c1ccc(F)cc1F was read as MRP-1 activ -2.
`COc1ccccc1N(CC(=O)Nc1cccnc1)S(=O)(=O)c1ccccc1` gave CYP2C9 activ 0, CYP2C19 act 0.1, MRP reversal -7, CYP2C9 inh 100*, MRP-1 activ -2 and CYP2C19 inh 90*.
Cc1cc(C)c(NS(=O)(=O)c2ccc(NC(=O)/C=C/C(=O)O)cc2)c(C)c1 was read as MRP-1 activ 0.

From PubChem
